From PubChem BioAssay (Tox21) come the findings set out here.

Experiment [1] is described as follows: A CellTox Green Cytotoxicity Assay to monitor cytotoxicity in HepG2 cells - 8 hour (AID 1224890). Also: nearly all actives have a fitted effect of over 45% in size. Also: potency is read from the fitted curve at half-maximal effect. The method, boiled down: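 Continuous culture of HepG2 cells with a membrane-impermeant DNA dye; rising fluorescence marks dead cells. Compound exposure lasted up to 40 h at 37 C, with reads every 8 h from 0 h.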
The nature of experiment [2]: qHTS assay to identify small molecule antagonists of the estrogen receptor alpha (ER-alpha) signaling pathway using the BG1 cell line in the presence of 0.1 nM 17-beta-estradiol - cell viability counter screen (AID 1259241). Also: nearly all actives have a fitted effect of over 40% in size. The procedure, abridged:
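Measures cytotoxicity alongside the ER-alpha antagonist readout: VM7Luc4E2 cells, charcoal-stripped serum, 0.1 nM 17beta-estradiol final, 22 hr compound incubation at 37C, CellTiter-Fluor fluorescence.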

Experiment [3] is described as follows: qHTS assay to identify small molecule antagonists of the androgen receptor (AR) signaling pathway using the MDA cell line in the presence of 0.5 nM R1881 - cell viability counter screen (AID 1259242). Also: nearly all actives have a fitted effect of over 45% in size. Also: potency is read from the fitted curve at half-maximal effect. The method, boiled down:
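Fluorescence from CellTiter-Fluor, which reports protease activity of live cells, was read 30 min after reagent addition to MDA-kb2 cells that had been incubated 16 hr with compound and 0.5 nM R1881.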
A general note: In qHTS, concentration-response curves come from the screen itself.

Experiment [4] addresses Estrogen receptor (Homo sapiens) (UniProt P03372). Kind of experiment: qHTS assay to identify small molecule antagonists of the estrogen receptor alpha (ER-alpha) signaling pathway using the BG1 cell line in the presence of 0.1 nM 17-beta-estradiol (AID 1259244). Also: nearly all actives have a fitted effect of over 50% in size. Also: potency is read from the fitted curve at half-maximal effect. The method, boiled down:
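Quantitative high-throughput screen in VM7Luc4E2 cells: compound plus 0.1 nM E2 (final), 22 h, 37C, 5% CO2; ONE-Glo added, 30 min room temperature, luminescence measured.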

A short description of experiment [5]: qHTS assay to identify small molecule HDAC inhibitors (AID 1259364). Also: top concentration of the series differs between compounds; nearly all actives have a fitted effect of over 45% in size. The procedure, abridged: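 Endogenous HDAC class I/II activity was measured in wild-type HCT-116 cells by HDAC-Glo luminescence after 2 h compound treatment.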
Experiment [6] in a line: qHTS assay to identify small molecule HDAC inhibitors - cell viability counter screen (AID 1259365). Also: series mostly up to about 92 µM; nearly all actives have a fitted effect of over 50% in size. The procedure, abridged: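 Following a 2hr exposure of overnight-plated wild-type HCT-116 cells to DMSO-delivered compounds, CellTiter-Glo was added and luminescence recorded after 30min at room temperature.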
Experiment [7] can be described thus: qHTS assay to identify small molecule antagonists of the sonic hedgehog signaling (Shh) pathway - cell viability counter screen (AID 1259367). Also: nearly all actives have a fitted effect of over 55% in size. Also: potency is read from the fitted curve at half-maximal effect. The method, boiled down: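 After a 4 hr settling period, 3T3 Gli1-Luc cells were treated with DMSO-dissolved chemicals and conditioned medium, kept 24 hr at 37C in 5% CO2, and assayed for viability by CellTiter-Fluor fluorescence following 1 hr reagent incubation.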

Experiment [8] is described as follows: qHTS assay to identify small molecule agonists of the sonic hedgehog signaling (Shh) pathway - cell viability counter screen (AID 1259366). Also: nearly all actives have a fitted effect of over 50% in size. Also: potency is read from the fitted curve at half-maximal effect. The procedure, abridged:
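After a 4hr attachment at 37C, NIH/3T3 cells bearing an integrated Gli1-driven luciferase reporter were dosed with compounds. Treatment lasted 24hr, with the final hour including CellTiter-Fluor for a fluorescence viability measurement.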

Experiment [9] in a line: qHTS assay to identify small molecule phospholipidosis (PLD) inducers (AID 1259344; active = well fitted curve in the direction sought with a large enough effect; an effect the other way counts as inactive or inconclusive). The method, boiled down: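 HepG2 cells grown on collagen I take up LipidTOX Red while exposed to compound for 24 h; after fixation they are imaged at 20x and pit metrics are extracted.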

Each structure is given as a SMILES string. Where “and” joins values, the source holds several entries; their conditions need not be identical. Equal entries are not always repeated. Results filed as inconclusive are left out. A structure can be active in one record and inactive in another. Calls of active or inactive are those of the source. Unless noted, calls follow the shape of the dose curve; as a rule, active = well fitted curve in the direction sought with a large enough effect in the repeat runs; inconclusive = weak or mixed curves; inactive = no such curve, though single readings can be large; an effect the other way counts as inactive or inconclusive.

Estrogen receptor (Homo sapiens), sequence (P03372 whole entry, looked up): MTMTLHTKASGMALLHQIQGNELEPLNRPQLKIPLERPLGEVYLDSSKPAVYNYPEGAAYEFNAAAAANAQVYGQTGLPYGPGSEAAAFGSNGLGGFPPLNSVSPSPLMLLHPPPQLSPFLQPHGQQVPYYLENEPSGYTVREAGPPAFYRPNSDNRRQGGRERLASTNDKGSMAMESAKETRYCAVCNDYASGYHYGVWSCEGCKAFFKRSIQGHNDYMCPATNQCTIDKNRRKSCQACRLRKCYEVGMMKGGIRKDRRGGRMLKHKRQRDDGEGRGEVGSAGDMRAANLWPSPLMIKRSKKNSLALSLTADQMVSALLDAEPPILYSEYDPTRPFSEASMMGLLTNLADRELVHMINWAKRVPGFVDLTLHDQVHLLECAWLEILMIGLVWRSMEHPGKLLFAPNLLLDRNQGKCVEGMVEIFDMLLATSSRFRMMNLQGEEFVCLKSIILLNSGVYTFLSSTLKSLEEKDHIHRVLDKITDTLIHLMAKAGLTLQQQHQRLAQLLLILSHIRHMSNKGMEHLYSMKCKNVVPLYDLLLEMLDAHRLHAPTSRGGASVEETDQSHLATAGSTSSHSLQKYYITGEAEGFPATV

As to `Oc1ccc(-c2ccccc2)cc1`, the Potency result in [1], in [2], in [3], in [4], in [5] and in experiment [7] was “inactive” throughout. The result in [6] was inactive.
Consider `N#CC(Br)Br`, for which the Potency result in [1], in [2], in experiment [3], in experiment [4], in experiment [8] and in [7] was “inactive” each time. Moreover, in experiment [6], the molecule was classed as inactive.
For `Cc1ccccc1[N+](=O)[O-]`, the Potency result in experiment [1], in [2], in [3], in [4], in experiment [8] and in experiment [7] was “inactive” each time. In experiment [6], the molecule was classed as inactive.
Regarding `Oc1cc(Cl)ccc1Oc1ccc(Cl)cc1Cl`, the Potency was 22.4 µM (active) and 16.9 µM (active) in [1]; 31.4 µM (active) in experiment [3]; 31.4 µM (active) and inactive in experiment [8]; 31.4 µM (active) and inactive in experiment [7]. For the same molecule, the Potency entry in [2] and in [5] was “inactive” throughout. Moreover, the call in experiment [9] and in experiment [6] was inactive.
As for `C#CCOS(=O)OC1CCCCC1Oc1ccc(C(C)(C)C)cc1` (centres undefined), the Potency result in [1] and in experiment [2] was “inactive” in each case. Moreover, the Potency is 6.11 µM (active) in [3]; 8.64 µM (active) and 15.4 µM (active) in [4]; 24.4 µM (active) and 54.5 µM (active) in experiment [8]; 21.7 µM (active) and 27.3 µM (active) in experiment [7]. The molecule was classed as inactive in [6].
Turning to `C[C@]12CCC(=O)C(O)=C1CC[C@@H]1[C@@H]2CC[C@]2(C)C(=O)CC[C@@H]12`, the Potency entry in [1], in experiment [2], in experiment [3], in experiment [4], in [8] and in [7] was “inactive” in each case. The result in experiment [6] was inactive.
Regarding `c1ccc(P(c2ccccc2)c2ccccc2)cc1`, the Potency entry in experiment [1], in experiment [2], in experiment [3], in experiment [4], in [8] and in [7] was “inactive” throughout. The molecule was called inactive in experiment [6].
Take `OCC(O)CO`: the Potency result in experiment [1], in [2], in experiment [3], in [4], in [5] and in [8] was “inactive” in each case. In [7], the Potency entry is “inactive”. Further, in experiment [6], the result was inactive.
On to `Oc1cc(Cl)c(Cl)cc1Cl`, for which the Potency entry in experiment [1], in experiment [2], in [3], in experiment [5], in [8] and in experiment [7] was “inactive” each time. The molecule was classed as inactive in experiment [9] and in experiment [6].
With `NNC(=S)NN`, the Potency entry in experiment [1], in experiment [2], in experiment [3], in experiment [4], in experiment [5] and in [7] was “inactive” in each case. In addition, the call in [6] was inactive.
As to `Nn1cnnc1`, the Potency entry in experiment [1], in experiment [2], in [3], in experiment [4], in [8] and in experiment [7] was “inactive” throughout. For the same molecule, the call in experiment [6] was inactive.
Consider `COC(=O)c1sccc1S(=O)(=O)NC(=O)Nc1nc(C)nc(OC)n1`, for which the Potency result in [1], in [2], in [3], in experiment [4], in [8] and in [7] was “inactive” throughout. In addition, the outcome in experiment [6] was inactive.
Consider `C[C@]12CCC(=O)C[C@@H]1CC[C@@H]1[C@@H]2CC[C@]2(C)[C@@H](O)CC[C@@H]12`, for which the Potency entry in [1], in experiment [2], in [3], in [5], in [8] and in [7] was “inactive” in each case. Also, the molecule was called inactive in experiment [9] and in [6].
Take `O=P(O)(O)CCCl`: the Potency result in experiment [1], in [2], in [3], in experiment [4], in experiment [5] and in experiment [8] was “inactive” in each case. Also, the Potency result in [7] is “inactive”. Also, the result in [6] was inactive.
For the molecule `CCOc1cc(C=O)ccc1O`, the Potency entry in experiment [1], in experiment [2], in experiment [3], in experiment [5], in [8] and in experiment [7] was “inactive” in each case. The call in experiment [9] and in [6] was inactive.
With `Clc1nc(Cl)nc(Cl)n1`, the Potency entry in experiment [1], in [2], in [3], in experiment [4], in [5] and in experiment [8] was “inactive” throughout. Moreover, in experiment [7], the Potency result is “inactive”. In addition, in [6], the molecule was called inactive.
As for `CCN(N=O)C(N)=O`, the Potency entry in experiment [1], in experiment [2], in [3], in [4], in experiment [5] and in experiment [8] was “inactive” in each case. Besides, the Potency result in experiment [7] is “inactive”. In addition, in [6], the outcome was inactive.
As to `CCCCC(CC)COC(=O)Cl` (centres undefined), the Potency entry in experiment [1] was “inactive and 38.9 µM (active)”. Moreover, the Potency entry in experiment [2], in [3], in experiment [4], in experiment [8] and in experiment [7] was “inactive” in each case. In addition, the molecule was called inactive in experiment [6].
Take `CCCCN(CCCC)N=O`: the Potency result in experiment [1], in experiment [2], in [3], in [4], in experiment [5] and in [8] was “inactive” throughout. Further, in experiment [7], the Potency result was “inactive”. Besides, the molecule was classed as inactive in experiment [6].
`O=P(Oc1ccccc1)(Oc1ccccc1)Oc1ccccc1`: the Potency result in experiment [1], in [2], in [3], in experiment [4], in experiment [5] and in [8] was “inactive” each time. For the same molecule, in experiment [7], the Potency result was “inactive”. The molecule was called inactive in experiment [6].
Regarding `CC(C)C(=O)OCC(C)(C)C(OC(=O)C(C)C)C(C)C` (centres undefined), the Potency result in experiment [1], in experiment [2], in experiment [3], in [4], in [8] and in experiment [7] was “inactive” throughout. Further, the result in experiment [6] was inactive.
With `Nc1cccnc1`, the Potency entry in [1], in experiment [2], in experiment [3], in [4], in experiment [8] and in [7] was “inactive” each time. In [6], the molecule was classed as inactive.
Regarding `ClC1C(Cl)C(Cl)C(Cl)C(Cl)C1Cl` (centres undefined), the Potency entry in experiment [1], in experiment [2], in experiment [3], in experiment [5], in [8] and in experiment [7] was “inactive” in each case. In addition, the molecule was called inactive in [9] and in [6].
With `NC(=S)Nc1ccccc1`, the Potency in experiment [1] was 55.9 µM (active) and inactive; in experiment [4], 27.8 µM (active) and inactive. The Potency result in experiment [2], in experiment [3], in experiment [8] and in experiment [7] was “inactive” each time. Also, the result in experiment [6] was inactive.
Consider `O=C(NC(=O)c1c(F)cccc1F)Nc1ccc(Cl)cc1`, for which the Potency result in [1], in [2], in [3], in experiment [4], in experiment [8] and in experiment [7] was “inactive” each time. The outcome in experiment [6] was inactive.
On to `CCOC(=O)C(C)OC(=O)c1cc(Oc2ccc(C(F)(F)F)cc2Cl)ccc1[N+](=O)[O-]` (centres undefined), for which the Potency entry in [1], in experiment [2], in experiment [3], in experiment [4], in [8] and in experiment [7] was “inactive” throughout. The outcome in experiment [6] was inactive.
In the case of `C=CCN(CC=C)C(=O)C(Cl)Cl`, the Potency result in experiment [1], in [2], in [3], in experiment [8] and in [7] was “inactive” throughout. Besides, in experiment [6], the result was inactive.
